Each structure is given as a SMILES string. A number with no mark means an inactive call. Records with an inconclusive call do not appear. Activity calls are given as the source filed them. Unless noted, the call rests on the fitted dose curve; in most records, active means well fitted curve in the direction sought with a large enough effect; inconclusive means small, poorly fitted or top-dose-only effect, or another doubt; inactive means no such curve, though single readings can be large; an effect the other way counts as inactive or inconclusive.

Assay [1] can be described thus: High Content Imaging Cell-Based qHTS for Inhibitors of the mTORC1 Signaling Pathway in MEF Cells (AID 2667).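 Further: Tsc2-/- p53-/- MEFs stably re-expressing wild-type Tsc2 exposed 24 h; series mostly up to about 38 µM; plate controls were DMSO wells for no effect and rapamycin control wells for full effect.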 The method in brief:
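Immunofluorescence for rpS6 phosphorylation in MEFs of Tsc2-/-, p53-/- background rescued with WT Tsc2. Compound exposure lasted 24 hrs. Inhibition was scored against rapamycin-treated control wells.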
On the technique in general: In qHTS, concentration-response curves come from the screen itself.

Assay [2] is described as follows: Cytometry Cell-Based qHTS for Inhibitors of the mTORC1 Signaling Pathway in MEF cells (AID 2668).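 Further: Tsc2-/- p53-/- mouse embryonic fibroblasts stably re-expressing wild-type Tsc2; percent cells positive for phospho-rpS6 Ser235/236 relative to propidium iodide stain; series mostly up to about 38 µM; plate controls were DMSO wells for no effect and 7.5 nM rapamycin control wells for full effect.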 The method in brief:
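WT MEFs (Tsc2-/-, p53-/- stably re-expressing WT Tsc2) in DMEM + 10% FBS received compounds 24 hrs after plating, for 24 hrs at 37 degree Celsius. Fixed cells stained with Alexa-488 anti-phospho-rpS6 Ser235/236 and propidium iodide; laser-scanning cytometry read-out.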

Assay [3] is described as follows: Validation screen for small molecules that induce DNA re-replication in MCF 10A normal breast cells (AID 463097). Further: 0% is about no effect; nearly all actives have a fitted effect of over 60% in size. In short, it runs like this: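 Readout: Hoechst nuclear fluorescence intensity, 405 ex / 500-530 em, by scanning plate imager; re-replication scored as increase in nuclei with elevated DNA content. Cells exposed to compound 48 hr, 37 C, 5% CO2 beforehand.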

The target in assay [4] is Ubiquitin carboxyl-terminal hydrolase 2 (Homo sapiens) (UniProt O75604). The assay can be described thus: qHTS Validation Assay for Inhibitors of Ubiquitin-specific Protease USP2a Using CHOP2 as the Reporter (AID 463106).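 Further: plate controls were DMSO for no effect and full inhibition by NEM for full effect.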 In short, it runs like this: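 10nM USP2 core + cpd, 30min RT; add 25nM Ub-CHOP2/25nM substrate; 60min RT; FI 485/531nm. Buffer Tris pH 8.0, CaCl2, BME, CHAPS. Norm. to NEM = 100% inhibition; time-zero read flags fluorescent artifacts.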

The target of assay [5] is DNA polymerase III PolC-type (Bacillus subtilis (strain 168)) (UniProt P13267). Description: qHTS Validation Assay for the Inhibitors of DNA Replication in Gram-Positive Bacteria (AID 485295).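 Further: PicoGreen fluorescence of double-stranded DNA made on primed circular M13 template; series mostly up to about 57 µM; 0% = DMSO wells and -100% = EDTA-quenched background wells.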 The method in brief:
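Reconstituted B. subtilis holoenzyme (Pol III, beta clamp, SSB, primase) was preincubated with compound at room temperature, then given single-stranded circular M13Gori plus dNTPs and NTPs. EDTA-containing PicoGreen stopped the reaction, and dsDNA product was read by fluorescence.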

The target of assay [6] is Tumor susceptibility gene 101 protein (Homo sapiens) (UniProt Q99816). The assay can be described thus: qHTS Validation Assay for Iinhibitors of HIV-1 Budding by Blocking the Interaction of PTAP/TSG101 (AID 485342; calls by dose curve; further: 0% is about no effect). In short, it runs like this: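 Tsg101 binding domain (10 uM final) in pH 7.5 HEPES/NaCl/Tween 20/EDTA/TCEP buffer was mixed with pin-transferred compounds, then FITC-labeled PTAP peptide (50 nM final) was added; after 20 min at r.t., fluorescence polarization was read.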
Tumor susceptibility gene 101 protein (Homo sapiens), sequence (Q99816 whole entry, looked up, the tested form may be a part): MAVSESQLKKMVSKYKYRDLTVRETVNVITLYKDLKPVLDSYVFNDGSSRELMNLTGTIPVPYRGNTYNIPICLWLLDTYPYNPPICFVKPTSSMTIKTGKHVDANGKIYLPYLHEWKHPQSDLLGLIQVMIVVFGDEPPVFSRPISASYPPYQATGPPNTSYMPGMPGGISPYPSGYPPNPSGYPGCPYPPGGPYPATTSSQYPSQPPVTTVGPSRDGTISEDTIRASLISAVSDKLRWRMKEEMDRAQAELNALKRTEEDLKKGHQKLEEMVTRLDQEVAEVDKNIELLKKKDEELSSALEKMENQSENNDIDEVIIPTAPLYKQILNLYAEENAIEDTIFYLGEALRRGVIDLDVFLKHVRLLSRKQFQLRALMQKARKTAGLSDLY

Assay [7] is described as follows: qHTS Validation Assay to Find Inhibitors of Chronic Active B-Cell Receptor Signaling (AID 485345; active means well fitted curve in the direction sought with a large enough effect in the main read-out, with a control signal flat, not every such curve was filed as active;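 further: 0% = untreated basal cells and 100% = 10 µM MG-132 proteasome inhibitor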). The method in brief: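 Read-out: ratio of filter-corrected green (IkappaBalpha fusion) to red (native) luciferase signal in doxycycline-induced TMD8 cells after 4 h at 37C. Titration spanned 46 uM–3 nM; Data were normalised to basal cells and 10 uM MG-132 wells.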

The target in assay [8] is Beta-2 adrenergic receptor (Homo sapiens) (UniProt P07550). Description: qHTS validation assay of beta-arrestin-biased ligands of beta2-adrenergic receptor (AID 485366). Further: 0% is about no effect. In short, it runs like this: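 Tango cells (recombinant beta2-AR with recombinant beta-arrestin; recruitment releases tTA driving luciferase) were treated with compounds titrated up to 46 microM for 18 hr at 37 degrees C. Luminescence gave %Activity, and concentration-response curves were curve-classified.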

Assay [9] addresses Thioredoxin reductase 1, cytoplasmic (Rattus norvegicus) (UniProt O89049). Description: qHTS Assay for Substrates of Mammalian Selenoprotein Thioredoxin Reductase 1 (TrxR1) (AID 488772).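 Further: NADPH fluorescence in the first read after selenite addition and not the 8 min delta; series mostly up to about 57 µM; 0% is about no effect; a drop in NADPH fluorescence below the no-compound background marks a TrxR1 substrate.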 In short, it runs like this: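 Quantitative HTS in Tris-HCl buffer at pH 7.5 with EDTA and Tween-20, using rat TrxR1, 400 uM NADPH and 400 uM selenite (final). A fall in initial NADPH fluorescence relative to background marked substrate behaviour.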

For assay [10] the target is unchanged. Description: qHTS Assay for Inhibitors of Mammalian Selenoprotein Thioredoxin Reductase 1 (TrxR1) (AID 488773).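 Further: drop in NADPH fluorescence over an 8 min run after selenite addition; series mostly up to about 57 µM; on the % scale 0 is the no-effect control and ±100 the full control effect; nearly all actives have a fitted effect of over 40% in size.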 Particulars: Potency: inhibition. In short, it runs like this:
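Steps: enzyme (90 nM) plus NADPH (400 uM final), 5 min at ~22 deg C; compound added, 15 min; selenite (400 uM final) added; fluorescence followed for 8 min. Concentration-response curves derived from the normalized delta values.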

Assay [11] has as its target M-phase phosphoprotein 8 (Homo sapiens) (UniProt Q99549). The assay can be described thus: qHTS Validation Assay for Inhibitors for MPP8 Chromodomain Interactions with Methylated Histone Tails (AID 488949).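 Further: AlphaScreen signal from MPP8 chromodomain bound to biotinylated H3K9me3 peptide; top concentration of the series differs between compounds; on the % scale 0 is the no-effect control and ±100 the full control effect; nearly all actives have a fitted effect of over 55% in size.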 The method in brief:
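MPP8 (50 nM) was preincubated with biotinylated H3(1-18)K9me3 peptide (50 nM) in PBS pH 7.4, 0.01% Tween-20 for 30 min at room temperature, then with compounds for 30 min; binding was detected by AlphaScreen.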

Assay [12] concerns the target Chromobox protein homolog 1 (Homo sapiens) (UniProt P83916). The assay can be described thus: qHTS Validation Assay for Inhibitors of HP1-beta Chromodomain Interactions with Methylated Histone Tails (AID 488953).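 Further: loss of AlphaScreen luminescence from HP1-beta binding biotinylated H3K9me3 peptide; series mostly up to about 110 µM; on the % scale 0 is the no-effect control and ±100 the full control effect; nearly all actives have a fitted effect of over 50% in size.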 In short, it runs like this: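 HP1-beta (50 nM) was preincubated 30 min at room temperature with biotinylated H3(1-18)K9me3 peptide (50 nM) in PBS pH 7.4, 0.01% Tween-20, then with compounds 30 min. AlphaScreen signal was read after streptavidin donor/nickel chelate acceptor beads (10 ug/mL final).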

In assay [13] the target is Thyrotropin receptor (Homo sapiens) (UniProt P16473). The assay can be described thus: qHTS Assay for Antagonists of the Thyroid Stimulating Hormone Receptor (AID 488980). Further: series mostly up to about 58 µM; 0% is about no effect. The method in brief:
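HEK293 cells transfected with human TSHR, suspended in HEPES-buffered HBSS with 70 uM RO 20-1724, were treated with compounds plus TSH at EC80 (4 nM final). cAMP was measured by competitive HTRF (cryptate anti-cAMP antibody, cAMP-d2 acceptor).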

In assay [14] the target is D(1A) dopamine receptor (Homo sapiens) (UniProt P21728). Description: HTS Assay for Allosteric Agonists of the Human D1 Dopamine Receptor: Primary Screen for Agonists (AID 488981). Further: 0% is about no effect. In short, it runs like this: (§1)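 Calcium flux in an inducible, force-coupled HEK293 Trex D1 line (overnight at 30 C): agonist mode is the 180 s kinetic read after compound; potentiator mode is the following 180 s read after dopamine at EC20.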
D(1A) dopamine receptor (Homo sapiens), sequence (P21728 whole entry, looked up): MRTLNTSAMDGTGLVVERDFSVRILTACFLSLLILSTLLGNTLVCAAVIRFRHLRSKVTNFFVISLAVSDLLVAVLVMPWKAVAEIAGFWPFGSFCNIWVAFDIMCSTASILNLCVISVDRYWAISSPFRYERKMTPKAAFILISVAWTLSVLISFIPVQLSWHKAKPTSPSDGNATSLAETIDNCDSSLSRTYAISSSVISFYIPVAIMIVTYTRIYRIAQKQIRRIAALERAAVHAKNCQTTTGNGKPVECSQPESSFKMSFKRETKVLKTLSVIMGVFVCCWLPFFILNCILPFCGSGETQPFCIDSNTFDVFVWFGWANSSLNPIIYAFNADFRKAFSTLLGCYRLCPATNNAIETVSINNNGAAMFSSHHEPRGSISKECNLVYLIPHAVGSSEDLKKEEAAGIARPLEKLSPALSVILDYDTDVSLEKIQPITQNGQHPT

For assay [15] the target is unchanged. Description: HTS Assay for Allosteric Agonists of the Human D1 Dopamine Receptor: Primary Screen for Potentiators (AID 488982). Further: 0% is about no effect. In short, it runs like this: as §1
Assay [16] has the same target. The assay can be described thus: HTS Assay for Allosteric Agonists of the Human D1 Dopamine Receptor: Primary Screen for Antagonists (AID 488983).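 Further: calcium flux response to an EC80 dopamine challenge measured with no-wash dye; on the % scale 0 is the no-effect control and ±100 the full control effect; nearly all actives have a fitted effect of over 65% in size.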 In short, it runs like this:
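Tetracycline-induced HEK293 T-REx cells expressing force-coupled D1 were plated overnight at 30 C, dye-loaded for calcium, and read kinetically. Compounds were pinned in, then an EC80 dopamine challenge followed after 180 s to reveal antagonism.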

Assay [17] in a line: Validation screen for small molecules that induce genotoxicity in human embryonic kidney (HEK293T) cells expressing luciferase-tagged ELG1 (AID 493106). Further: potency means the concentration at half of the fitted maximal effect. In short, it runs like this:
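HEK293T cells expressing luciferase-tagged ELG1 were exposed to compound or DMSO vehicle for 16 hr at 37 °C, 5% CO2. Genotoxic stress raises ELG1 levels, so increased luciferase signal after ONE-Glo addition and 30 min at room temperature marks hits.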

In assay [18] the target is Thyrotropin-releasing hormone receptor (Homo sapiens) (UniProt P34981). Description: qHTS for Small Molecule Agonists and Allosteric Enhancers of Human TRH Receptor: Validation Screen for Agonists (AID 493127;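 active means calcium activation more than 3 SD above the typical response in the agonist read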;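 further: intracellular calcium rise by fluo-8 fluorescence before TRH EC20 addition; 0% is about no effect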). As to conditions: TRH receptor agonist cell assay; at 2 µM; stronger effect = higher value. The method in brief:
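TRHR-expressing cells were plated overnight in serum-containing medium, then loaded with fluo-8 calcium dye at room temperature for 30 min–1.5 h. After a 10 s baseline, compound was pin-transferred and calcium fluorescence (ex 480/em 530) read kinetically for agonist response.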

Assay [19] can be described thus: Nrf2 qHTS screen for inhibitors: Validation (AID 493153; active means well fitted inhibition curve with a large enough effect in the main read-out, with a control signal flat, not every such curve was filed as active; further: series mostly up to about 46 µM; % of control where 0% means no effect). Particulars: viability change: measured here: cytotoxicity max response. In short, it runs like this:
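A549 cells carrying an ARE-driven firefly luciferase reporter, in 5% FBS OPTI-MEM, were treated with compounds in concentration-response for 18-24 h at 37°C. Viability was read by CellTiter-Fluor fluorescence, then Nrf2 activity by luciferase luminescence.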

M-phase phosphoprotein 8 (Homo sapiens), sequence (Q99549 whole entry, looked up): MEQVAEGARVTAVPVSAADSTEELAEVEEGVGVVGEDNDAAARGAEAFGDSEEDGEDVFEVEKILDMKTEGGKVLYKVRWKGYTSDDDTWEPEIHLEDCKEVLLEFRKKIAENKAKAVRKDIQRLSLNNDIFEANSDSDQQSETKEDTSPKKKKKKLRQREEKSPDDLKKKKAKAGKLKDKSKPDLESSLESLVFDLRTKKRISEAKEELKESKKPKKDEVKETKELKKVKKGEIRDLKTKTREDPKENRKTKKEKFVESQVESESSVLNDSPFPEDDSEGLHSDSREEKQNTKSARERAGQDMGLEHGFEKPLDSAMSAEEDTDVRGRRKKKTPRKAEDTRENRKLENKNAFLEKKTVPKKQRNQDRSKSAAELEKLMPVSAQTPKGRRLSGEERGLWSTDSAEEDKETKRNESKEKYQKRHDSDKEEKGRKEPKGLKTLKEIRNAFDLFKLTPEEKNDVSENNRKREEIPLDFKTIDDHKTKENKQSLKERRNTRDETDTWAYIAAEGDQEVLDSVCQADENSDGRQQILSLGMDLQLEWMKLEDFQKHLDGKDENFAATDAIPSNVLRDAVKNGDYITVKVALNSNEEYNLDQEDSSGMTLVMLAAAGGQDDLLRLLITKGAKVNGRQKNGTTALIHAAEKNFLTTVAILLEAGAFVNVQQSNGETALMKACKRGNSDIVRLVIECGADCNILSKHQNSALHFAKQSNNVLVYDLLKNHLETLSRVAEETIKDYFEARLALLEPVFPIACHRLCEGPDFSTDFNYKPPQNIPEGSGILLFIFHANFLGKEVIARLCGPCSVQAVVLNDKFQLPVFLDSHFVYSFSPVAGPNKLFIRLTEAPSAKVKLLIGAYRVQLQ
Thioredoxin reductase 1, cytoplasmic (Rattus norvegicus), sequence (O89049 whole entry, looked up): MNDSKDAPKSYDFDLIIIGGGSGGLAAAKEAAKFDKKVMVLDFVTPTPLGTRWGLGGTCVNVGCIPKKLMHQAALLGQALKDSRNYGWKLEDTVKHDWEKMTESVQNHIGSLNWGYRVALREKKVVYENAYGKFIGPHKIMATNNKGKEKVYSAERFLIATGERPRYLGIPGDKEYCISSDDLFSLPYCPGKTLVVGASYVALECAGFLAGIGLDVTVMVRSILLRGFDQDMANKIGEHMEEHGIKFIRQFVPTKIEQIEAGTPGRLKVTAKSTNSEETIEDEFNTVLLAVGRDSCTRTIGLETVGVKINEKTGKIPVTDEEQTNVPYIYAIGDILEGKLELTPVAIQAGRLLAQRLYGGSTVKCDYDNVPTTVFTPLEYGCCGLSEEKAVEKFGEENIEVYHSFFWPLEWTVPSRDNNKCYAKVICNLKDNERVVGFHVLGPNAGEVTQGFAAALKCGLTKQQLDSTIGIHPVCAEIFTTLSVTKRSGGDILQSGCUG
Chromobox protein homolog 1 (Homo sapiens), sequence (P83916 whole entry, looked up): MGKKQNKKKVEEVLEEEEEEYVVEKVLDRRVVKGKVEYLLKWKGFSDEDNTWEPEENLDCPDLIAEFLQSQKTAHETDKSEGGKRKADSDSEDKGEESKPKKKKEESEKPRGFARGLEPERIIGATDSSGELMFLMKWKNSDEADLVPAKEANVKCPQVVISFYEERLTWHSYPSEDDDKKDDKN
Thyrotropin-releasing hormone receptor (Homo sapiens), sequence (P34981 whole entry, looked up): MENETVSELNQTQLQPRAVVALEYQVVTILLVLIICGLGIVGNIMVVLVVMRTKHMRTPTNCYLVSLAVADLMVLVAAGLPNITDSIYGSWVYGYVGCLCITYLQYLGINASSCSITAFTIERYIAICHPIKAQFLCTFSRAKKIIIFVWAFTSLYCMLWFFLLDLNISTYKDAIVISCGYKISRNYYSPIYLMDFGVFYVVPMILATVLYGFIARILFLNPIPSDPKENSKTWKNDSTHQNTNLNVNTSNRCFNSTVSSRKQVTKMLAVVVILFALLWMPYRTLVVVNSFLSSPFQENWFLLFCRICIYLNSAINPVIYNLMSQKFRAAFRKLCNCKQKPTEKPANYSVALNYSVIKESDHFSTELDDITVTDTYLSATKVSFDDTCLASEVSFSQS
DNA polymerase III PolC-type (Bacillus subtilis (strain 168)), sequence (P13267 whole entry, looked up): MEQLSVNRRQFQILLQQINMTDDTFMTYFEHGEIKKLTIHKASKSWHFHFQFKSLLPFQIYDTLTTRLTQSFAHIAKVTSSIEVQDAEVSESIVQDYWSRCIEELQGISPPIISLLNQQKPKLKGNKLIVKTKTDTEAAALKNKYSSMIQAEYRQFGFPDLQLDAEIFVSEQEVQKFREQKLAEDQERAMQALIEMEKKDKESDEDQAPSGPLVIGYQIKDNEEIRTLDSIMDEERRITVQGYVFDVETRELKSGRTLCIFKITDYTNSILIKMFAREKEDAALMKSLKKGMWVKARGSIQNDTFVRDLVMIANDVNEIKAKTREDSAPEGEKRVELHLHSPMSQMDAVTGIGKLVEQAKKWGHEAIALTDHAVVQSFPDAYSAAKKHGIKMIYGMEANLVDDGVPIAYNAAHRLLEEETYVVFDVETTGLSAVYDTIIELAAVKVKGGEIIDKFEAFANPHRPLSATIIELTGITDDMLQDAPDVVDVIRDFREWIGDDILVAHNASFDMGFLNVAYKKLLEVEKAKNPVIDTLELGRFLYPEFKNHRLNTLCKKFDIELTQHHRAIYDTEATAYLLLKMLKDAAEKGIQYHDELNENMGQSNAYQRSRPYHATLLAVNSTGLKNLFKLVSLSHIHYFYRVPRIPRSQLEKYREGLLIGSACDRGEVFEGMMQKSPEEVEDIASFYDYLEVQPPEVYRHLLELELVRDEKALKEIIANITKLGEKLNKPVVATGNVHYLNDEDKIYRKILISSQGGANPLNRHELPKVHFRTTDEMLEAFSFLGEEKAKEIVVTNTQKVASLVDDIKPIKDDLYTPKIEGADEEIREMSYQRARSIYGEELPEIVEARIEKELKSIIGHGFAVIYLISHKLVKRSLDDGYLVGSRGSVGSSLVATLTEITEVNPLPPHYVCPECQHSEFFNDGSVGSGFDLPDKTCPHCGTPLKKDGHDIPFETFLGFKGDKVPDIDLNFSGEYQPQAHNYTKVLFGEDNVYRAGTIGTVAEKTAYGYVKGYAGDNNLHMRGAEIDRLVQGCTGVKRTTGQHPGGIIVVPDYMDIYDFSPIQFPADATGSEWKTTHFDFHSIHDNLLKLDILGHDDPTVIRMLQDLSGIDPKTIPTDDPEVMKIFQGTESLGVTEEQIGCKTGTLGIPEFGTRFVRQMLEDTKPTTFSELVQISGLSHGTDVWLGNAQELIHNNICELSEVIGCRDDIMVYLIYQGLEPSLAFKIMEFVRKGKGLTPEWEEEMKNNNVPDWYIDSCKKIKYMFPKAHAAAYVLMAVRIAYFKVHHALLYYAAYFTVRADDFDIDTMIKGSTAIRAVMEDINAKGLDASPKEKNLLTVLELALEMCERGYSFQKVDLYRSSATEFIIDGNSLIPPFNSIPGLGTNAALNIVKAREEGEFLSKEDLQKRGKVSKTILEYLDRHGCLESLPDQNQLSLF
Thyrotropin receptor (Homo sapiens), sequence (P16473 whole entry, looked up): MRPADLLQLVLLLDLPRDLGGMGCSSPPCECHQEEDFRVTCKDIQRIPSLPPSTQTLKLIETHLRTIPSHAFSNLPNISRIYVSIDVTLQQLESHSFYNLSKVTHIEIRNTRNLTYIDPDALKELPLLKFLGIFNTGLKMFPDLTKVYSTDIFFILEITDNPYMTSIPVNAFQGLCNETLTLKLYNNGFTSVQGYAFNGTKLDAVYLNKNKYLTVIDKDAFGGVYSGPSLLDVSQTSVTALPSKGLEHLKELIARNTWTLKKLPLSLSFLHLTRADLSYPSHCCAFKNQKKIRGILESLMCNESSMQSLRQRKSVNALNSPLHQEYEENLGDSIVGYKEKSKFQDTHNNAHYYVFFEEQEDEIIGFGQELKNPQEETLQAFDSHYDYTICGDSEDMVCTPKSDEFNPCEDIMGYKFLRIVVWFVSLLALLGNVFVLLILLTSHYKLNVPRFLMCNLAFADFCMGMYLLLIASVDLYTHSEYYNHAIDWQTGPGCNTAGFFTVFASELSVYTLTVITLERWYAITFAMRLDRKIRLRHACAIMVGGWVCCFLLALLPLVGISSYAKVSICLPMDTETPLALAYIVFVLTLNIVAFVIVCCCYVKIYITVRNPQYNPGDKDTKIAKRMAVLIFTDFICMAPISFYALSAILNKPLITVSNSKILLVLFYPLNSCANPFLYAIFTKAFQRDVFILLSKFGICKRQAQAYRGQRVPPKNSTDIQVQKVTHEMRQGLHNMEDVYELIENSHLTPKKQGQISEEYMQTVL

For `Cc1cccc(/C=C/c2ccccc2)n1`, the Potency result in assay [1], in assay [2], in assay [3], in assay [4], in [5] and in assay [10] was “inactive” each time. Moreover, the Potency result in assay [11] and in assay [12] was “inactive” throughout. The compound was classed as inactive in [6], in assay [7], in assay [8], in assay [9], in assay [13] and in [14]. The outcome in assay [15], in [16] and in assay [19] was inactive. Further, the Potency in [17] was 4.11 µM (active). The activation in [18] is -7%.

(Values after PubChem BioAssay (NCATS).)
